A short description of experiment [1]: NCI Yeast Anticancer Drug Screen. Data for the rad50 strain (AID 155).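 Further: 0% = growth of vehicle-only cultures of the same strain.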 The settings on record: S. cerevisiae rad50 strain growth inhibition, stronger effect = higher value. The gist of the method:
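Growth of the mutant yeast was measured after compound exposure and referenced to vehicle-treated cultures.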

A short description of experiment [2]: NCI Yeast Anticancer Drug Screen. Data for the mec2-1 strain (AID 157). The settings on record: S. cerevisiae mec2-1 strain, stronger effect = higher value. In a few lines:
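Test agents were screened against the mec2-1 yeast strain, with defined DNA repair or cell cycle alteration. Growth was scored as inhibition against vehicle-only controls.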

Experiment [3] is described as follows: NCI Yeast Anticancer Drug Screen. Data for the sgs1 mgt1 strain (AID 161).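 Further: 0% = growth of cultures given vehicle only.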 The following applies: S. cerevisiae sgs1 mgt1 strain, stronger effect = higher value. In a few lines:
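Inhibition of yeast growth, normalised to vehicle-treated controls, is reported for a strain bearing genetic alterations in DNA damage repair.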

A short description of experiment [4]: NCI Yeast Anticancer Drug Screen. Data for the cln2 rad14 strain (AID 165).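 Further: 0% = growth equal to vehicle treated cultures.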 The following applies: S. cerevisiae cln2 rad14 strain, stronger effect = higher value. In a few lines: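 Growth of compound-exposed yeast (cln2 rad14 genotype) measured and expressed as inhibition relative to vehicle.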
The nature of experiment [5]: NCI Yeast Anticancer Drug Screen. Data for the bub3 strain (AID 167). The following applies: S. cerevisiae bub3 mutant strain, stronger effect = higher value. The gist of the method:
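Whole-cell yeast assay. The mutant strain was incubated with compounds, and growth inhibition was determined by comparison with vehicle-treated cells.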

Experiment [6] in a line: NCI Yeast Anticancer Drug Screen. Data for the mlh1 rad18 strain (AID 175). The settings on record: S. cerevisiae mlh1 rad18 strain growth inhibition, stronger effect = higher value. In a few lines: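 In this whole-cell yeast screen, a strain with altered DNA damage repair is challenged with compound, and its growth is measured against matched vehicle-treated controls.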
Setting [7] is: at 5.0 µM (retest, dose inferred, filed as 0.5).
[8] abbreviates: at 50.0 µM (retest, dose inferred, filed as 5.0).

Structures are written as SMILES. Compounds without any hit were thinned out: in the full panel of roughly 79,000, 15% have a hit. Unmarked numbers belong to inactive results. The source made the active and inactive calls. No stated cut-off is given here; in the data, active means growth inhibition above about 70%; inactive means the rest.

`COc1ccc2c(c1)C(=O)C(Br)CC2` (stereo not given): the growth inhibition in experiment [1] (setting [7]) is 16%; in experiment [1] (setting [8]), 98% (active); in experiment [1] (at 50.0 µM), 25.4%; in experiment [2] (setting [7]), 12%; in experiment [2] (setting [8]), 99% (active); in experiment [2] (at 50.0 µM) it was 66.6%. The growth inhibition in experiment [3] (setting [7]) was 2%; in experiment [3] (setting [8]), 55%; in experiment [3] (at 50.0 µM), 71.2% (active); in experiment [4] (setting [7]), 26%; in experiment [4] (setting [8]) it was 92% (active); in experiment [4] (at 50.0 µM), 32%. Further, the growth inhibition in experiment [5] (setting [7]) is 32%; in experiment [5] (setting [8]) it was 99% (active); in experiment [5] (at 50.0 µM), 70%; in experiment [6] (setting [7]), 13%; in experiment [6] (setting [8]) it was 99% (active); in experiment [6] (at 50.0 µM), 65.8%.
For the compound `Cc1ccc2c(c1)C(=O)N(CC[P+](c1ccccc1)(c1ccccc1)c1ccccc1)C2=O`, the growth inhibition was 81% (active) in experiment [1] (setting [7]); 89% (active) in experiment [1] (setting [8]); 61.8% in experiment [1] (at 50.0 µM); 63% in experiment [2] (setting [7]); 85% (active) in experiment [2] (setting [8]); 63.8% in experiment [2] (at 50.0 µM). The growth inhibition in experiment [3] (setting [7]) is 74% (active); in experiment [3] (setting [8]), 91% (active); in experiment [3] (at 50.0 µM), 66.8%; in experiment [4] (setting [7]) it was 65%; in experiment [4] (setting [8]) it was 79% (active); in experiment [4] (at 50.0 µM), 36%. The growth inhibition in experiment [5] (setting [7]) is 84% (active); in experiment [5] (setting [8]) it was 90% (active); in experiment [5] (at 50.0 µM) it was 66.7%; in experiment [6] (setting [7]), 71% (active); in experiment [6] (setting [8]), 82% (active); in experiment [6] (at 50.0 µM), 62.3%.
As for `CC1=C(C(=O)Nc2ccccc2)C(c2ccccc2F)C(C(=O)Nc2ccccc2)=C(C)N1`, the growth inhibition in experiment [1] (setting [7]) is -3%; in experiment [1] (setting [8]), 27%; in experiment [1] (at 50.0 µM) it was 48.4%; in experiment [2] (setting [7]), -4%; in experiment [2] (setting [8]) it was 11%; in experiment [2] (at 50.0 µM) it was 44%. In addition, the growth inhibition in experiment [3] (setting [7]) is -4%; in experiment [3] (setting [8]), 17%; in experiment [3] (at 50.0 µM), 31.3%; in experiment [4] (setting [7]) it was 0%; in experiment [4] (setting [8]), 37%; in experiment [4] (at 50.0 µM) it was -19.1%. Further, the growth inhibition in experiment [5] (setting [7]) was -2%; in experiment [5] (setting [8]) it was 28%; in experiment [5] (at 50.0 µM) it was 11.6%; in experiment [6] (setting [7]), -5%; in experiment [6] (setting [8]) it was 47%; in experiment [6] (at 50.0 µM) it was 50.5%.
As to `[NH-]c1ccccc1[S-].[NH-]c1ccccc1[S-].[Zn]`, the growth inhibition in experiment [1] (setting [7]) was 0%; in experiment [1] (setting [8]), 99% (active); in experiment [1] (at 50.0 µM) it was 99.3% (active); in experiment [2] (setting [7]) it was 11%; in experiment [2] (setting [8]) it was 100% (active); in experiment [2] (at 50.0 µM), 99.6% (active). For the same compound, the growth inhibition in experiment [3] (setting [7]) was 18%; in experiment [3] (setting [8]), 100% (active); in experiment [3] (at 50.0 µM), 102% (active); in experiment [4] (setting [7]), 7%; in experiment [4] (setting [8]) it was 98% (active); in experiment [4] (at 50.0 µM) it was 96.3% (active). Moreover, the growth inhibition in experiment [5] (setting [7]) was 14%; in experiment [5] (setting [8]), 99% (active); in experiment [5] (at 50.0 µM), 99.4% (active); in experiment [6] (setting [7]), 19%; in experiment [6] (setting [8]), 99% (active); in experiment [6] (at 50.0 µM) it was 99.2% (active).
For `CC(C)c1ccc(C(=O)OC2CCCCC2)cc1`, the growth inhibition in experiment [1] (setting [7]) is 7%; in experiment [1] (setting [8]) it was 97% (active); in experiment [1] (at 50.0 µM), 73.3% (active); in experiment [2] (setting [7]), 8%; in experiment [2] (setting [8]), 100% (active); in experiment [2] (at 50.0 µM), 9.4%. In addition, the growth inhibition in experiment [3] (setting [7]) is 7%; in experiment [3] (setting [8]), 96% (active); in experiment [3] (at 50.0 µM), 46%; in experiment [4] (setting [7]), 4%; in experiment [4] (setting [8]) it was 98% (active); in experiment [4] (at 50.0 µM), 58.1%. In addition, the growth inhibition in experiment [5] (setting [7]) is 1%; in experiment [5] (setting [8]) it was 100% (active); in experiment [5] (at 50.0 µM), 88.7% (active); in experiment [6] (setting [7]) it was 2%; in experiment [6] (setting [8]) it was 96% (active); in experiment [6] (at 50.0 µM), 62.2%.
For the compound `Cc1ccc2nc(C[n+]3ccc4ccccc4c3)ccc2c1`, the growth inhibition in experiment [1] (setting [7]) was -1%; in experiment [1] (setting [8]) it was 28%; in experiment [1] (at 50.0 µM) it was 53.5%; in experiment [2] (setting [7]), -1%; in experiment [2] (setting [8]), 17%; in experiment [2] (at 50.0 µM), 50.2%. Besides, the growth inhibition in experiment [3] (setting [7]) was -2%; in experiment [3] (setting [8]), 47%; in experiment [3] (at 50.0 µM), 44.4%; in experiment [4] (setting [7]) it was -5%; in experiment [4] (setting [8]) it was 5%; in experiment [4] (at 50.0 µM), -1.8%. In addition, the growth inhibition in experiment [5] (setting [7]) was -1%; in experiment [5] (setting [8]) it was 38%; in experiment [5] (at 50.0 µM), 43%; in experiment [6] (setting [7]), 0%; in experiment [6] (setting [8]), 16%; in experiment [6] (at 50.0 µM), 55.9%.
As to `COc1ccc(CC2C(=O)NC(C)C(=O)N(C)C3Cc4ccc(cc4)Oc4cc(ccc4O)CC(C(=O)NC(C)C(=O)NC(C)C(=O)N2C)N(C)C3=O)cc1` (stereo not given), the growth inhibition was -6% in experiment [1] (setting [7]); 54% in experiment [1] (setting [8]); 61.1% in experiment [1] (at 50.0 µM); 25% in experiment [2] (setting [7]); 64% in experiment [2] (setting [8]); 39.8% in experiment [2] (at 50.0 µM). The growth inhibition in experiment [3] (setting [7]) was 25%; in experiment [3] (setting [8]) it was 48%; in experiment [3] (at 50.0 µM), 66.5%; in experiment [4] (setting [7]), 46%; in experiment [4] (setting [8]), 72% (active); in experiment [4] (at 50.0 µM) it was 70.5% (active). The growth inhibition was 16% in experiment [5] (setting [7]); 64% in experiment [5] (setting [8]); 59.6% in experiment [5] (at 50.0 µM); -1% in experiment [6] (setting [7]); 77% (active) in experiment [6] (setting [8]); 53.5% in experiment [6] (at 50.0 µM).
As to `CCCCCCCCOc1ccc(/C=C/C(C)=N/NC(N)=NC)cc1OC`, the growth inhibition in experiment [1] (setting [7]) is 98% (active); in experiment [1] (setting [8]) it was 98% (active); in experiment [1] (at 50.0 µM), 98.7% (active); in experiment [2] (setting [7]), 98% (active); in experiment [2] (setting [8]) it was 99% (active); in experiment [2] (at 50.0 µM), 99% (active). The growth inhibition is 82% (active) in experiment [3] (setting [7]); 99% (active) in experiment [3] (setting [8]); 38.7% in experiment [3] (at 50.0 µM); 72% (active) in experiment [4] (setting [7]); 93% (active) in experiment [4] (setting [8]); 98.3% (active) in experiment [4] (at 50.0 µM). The growth inhibition is 97% (active) in experiment [5] (setting [7]); 99% (active) in experiment [5] (setting [8]); 99% (active) in experiment [5] (at 50.0 µM); 99% (active) in experiment [6] (setting [7]); 98% (active) in experiment [6] (setting [8]); 98.5% (active) in experiment [6] (at 50.0 µM).
Turning to `CC(=O)[O-].CC(=O)[O-].CC(=O)[O-].CC(=O)[O-].Cn1c(=O)c2[nH]cnc2n(C)c1=O.Cn1c(=O)c2[nH]cnc2n(C)c1=O.[Rh+2].[Rh+2]`, the growth inhibition in experiment [1] (setting [7]) was 3%; in experiment [1] (setting [8]), 20%; in experiment [1] (at 50.0 µM), 43.3%; in experiment [2] (setting [7]), 12%; in experiment [2] (setting [8]), 23%; in experiment [2] (at 50.0 µM), 27.6%. The growth inhibition in experiment [3] (setting [7]) was 12%; in experiment [3] (setting [8]) it was 13%; in experiment [3] (at 50.0 µM) it was -39.7%; in experiment [4] (setting [7]), 9%; in experiment [4] (setting [8]) it was 9%; in experiment [4] (at 50.0 µM), -5.35%. Moreover, the growth inhibition in experiment [5] (setting [7]) was 11%; in experiment [5] (setting [8]), 19%; in experiment [5] (at 50.0 µM), -29.4%; in experiment [6] (setting [7]) it was 48%; in experiment [6] (setting [8]) it was 62%; in experiment [6] (at 50.0 µM) it was 23.1%.
Consider `COc1ccc(C(C#N)=C2C=CC(=NOC(=O)Nc3ccccc3)C=C2)cc1`, for which the growth inhibition is 41% in experiment [1] (setting [7]); 82% (active) in experiment [1] (setting [8]); 88.4% (active) in experiment [1] (at 50.0 µM); 28% in experiment [2] (setting [7]); 92% (active) in experiment [2] (setting [8]); 93.1% (active) in experiment [2] (at 50.0 µM). Also, the growth inhibition in experiment [3] (setting [7]) is 68%; in experiment [3] (setting [8]), 96% (active); in experiment [3] (at 50.0 µM), 94.8% (active); in experiment [4] (setting [7]), 4%; in experiment [4] (setting [8]), 91% (active); in experiment [4] (at 50.0 µM), -1.4%. Besides, the growth inhibition in experiment [5] (setting [7]) is 12%; in experiment [5] (setting [8]) it was 37%; in experiment [5] (at 50.0 µM), 69.1%; in experiment [6] (setting [7]), 33%; in experiment [6] (setting [8]), 91% (active); in experiment [6] (at 50.0 µM), 96.3% (active).
